Tau ThT inhib – tau fibrillization inhibition (ThT binding) | Potency, µM (series often up to 57.4 µM), for inactives: at the top dose activity, negative = inhibition, actives largely listed as inhibitors | recombinant tau K18 P301L, heparin-induced fibrillization, ThT fluorescence | AID 1460 | 270,000 tested, 2.1% active | P10636; also: nearly all actives have a fitted effect of over 55% in size
Target sequence (P10636 561-689 P618L limits assumed): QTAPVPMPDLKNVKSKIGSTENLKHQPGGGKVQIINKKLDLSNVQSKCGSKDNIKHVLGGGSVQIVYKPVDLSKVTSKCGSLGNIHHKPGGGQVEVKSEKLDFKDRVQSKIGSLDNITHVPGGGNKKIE
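In this qHTS, human K18 P301L tau is incubated with compound and heparin for 6 hr at 37 C, and Thioflavin T fluorescence then reports fibril load.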
ALDH1A1 block – ALDH1A1 (human) enzyme inhibition | Purified ALDH1A1, NADH fluorescence, propionaldehyde substrate | Potency, µM (titrated, usually from 75.3 µM), for inactives: at the highest dose activity, negative = inhibition, usual class: inhibitors | 220,000 tested, 7.3% active | AID 1030; active = well fitted inhibition curve with a large enough effect, not every such curve was filed as active; inconclusive = small, poorly fitted or top-dose-only effect, or another doubt; inactive = no such curve, though single readings can be large or run the other way;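 also: plate controls were no enzyme wells and a reference inhibitor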
Target sequence (P00352 whole entry, looked up): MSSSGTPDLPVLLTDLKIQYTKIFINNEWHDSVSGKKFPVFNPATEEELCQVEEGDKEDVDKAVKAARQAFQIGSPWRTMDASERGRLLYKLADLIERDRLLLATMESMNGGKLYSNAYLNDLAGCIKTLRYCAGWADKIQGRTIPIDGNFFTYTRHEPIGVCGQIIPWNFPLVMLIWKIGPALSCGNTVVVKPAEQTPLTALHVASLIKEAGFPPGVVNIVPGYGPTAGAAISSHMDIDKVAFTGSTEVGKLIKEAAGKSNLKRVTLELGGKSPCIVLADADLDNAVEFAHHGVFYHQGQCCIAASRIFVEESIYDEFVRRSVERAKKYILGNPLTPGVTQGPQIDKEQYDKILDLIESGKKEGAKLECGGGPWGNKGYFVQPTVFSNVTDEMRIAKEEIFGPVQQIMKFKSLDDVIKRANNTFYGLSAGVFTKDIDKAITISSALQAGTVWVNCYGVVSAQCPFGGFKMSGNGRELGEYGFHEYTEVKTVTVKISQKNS
HPGD block – inhibitors of human 15-hydroxyprostaglandin dehydrogenase (HPGD); Potency, µM, for inactives: top-dose activity change, negative = inhibition, actives largely listed as inhibitors; P15428; AID 894; purified HPGD, NADH fluorescence kinetic, PGE2 substrate; 150,000 tested, 4.3% active; active = well fitted inhibition curve with a large enough effect, not every such curve was filed as active; inconclusive = small, poorly fitted or top-dose-only effect, or another doubt; inactive = no such curve, though single readings can be large or run the other way
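20 nM HPGD preincubated 15 min at room temperature with compound in 50 mM Tris-HCl pH 8, 0.01% Tween 20. Started with 1 mM NAD+ and 30 uM prostaglandin E2; NADH fluorescence (360/450 nm) read 5 times over 30-s intervals, last minus first.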
Tau fibril FP – tau fibrillization inhibition (FP) | K18 P301L tau heparin fibrillization, Alexa594 FP, 6 h | 280,000 tested, 0.39% active | Potency, µM (series often up to 57.7 µM), for inactives: at the highest dose activity, negative = inhibition, usual class: inhibitors | P10636; also: nearly all actives have a fitted effect of over 55% in size
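K18 P301L tau (15 uM unlabeled/0.24 uM Alexa 594-labeled, final) + compound + heparin 20 uM final; 100 mM NaOAc pH 7; 6 hr 37 C; ThT 30 uM final added, 1 hr RT; FP ex 555/em 632 nm.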
KDM4E inh – inhibitors of human JMJD2E histone demethylase | JMJD2E catalytic domain, FDH-coupled NADH fluorescence (FDH is formaldehyde dehydrogenase) | Potency, µM (series often up to 57.1 µM), inactives show at the highest dose activity change, negative = inhibition, usual class: inhibitors | 230,000 tested, 1.6% active | AID 2147; active = well fitted inhibition curve with a large enough effect, not every such curve was filed as active; inconclusive = small, poorly fitted or top-dose-only effect, or another doubt; inactive = no such curve, though single readings can be large or run the other way;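 also: 0% = wells with enzyme and -100% = buffer wells without enzyme; nearly all actives have a fitted effect of over 50% in size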
Tau fluor counter – counter-screen for tau fibril formation inhibitors. 280,000 tested, 0.93% active. tau K18 P301L (four-repeat tau fragment) Alexa594 fluorescence, heparin fibrillization. AID 1463. Potency, µM (highest dose often 57.7 µM), for the others: top-dose activity change, negative = decrease; also: nearly all actives have a fitted effect of over 55% in size
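Human K18 P301L tau (15 uM unlabeled plus 0.24 uM Alexa 594-labeled, final) in 100 mM sodium acetate pH 7 was mixed with compound and 20 uM heparin and incubated 6 hr at 37 C.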
The depositor's hits bear a star; ? = inconclusive; . = no result shown; [ ] = another dose, or the depositor's remark. Most compounds without a hit are left out; they make up all but 9.9% or so of the library. Unless noted, calls follow the shape of the dose curve; as a rule, active = well fitted curve in the direction sought with a large enough effect; inconclusive = small, poorly fitted or top-dose-only effect, or another doubt; inactive = no such curve, though single readings can be large; an effect the other way counts as inactive or inconclusive. Unless noted, % is scaled to controls: 0 for no effect and ±100 for the full control effect; potency is read from the fitted curve at half-maximal effect.

SMILES | Tau ThT inhib | ALDH1A1 block | HPGD block | Tau fibril FP | KDM4E inh | Tau fluor counter
C/C(N)=C(/C#N)C(=O)COC(=O)[C@@H](NC(=O)c1ccccc1Cl)C(C)C | 7% | 6% | . | 1% | 4% | 6%
CN1CCc2c(sc(/N=C/c3c[nH]c4ccccc34)c2C#N)C1 | 14µM* | . | . | ? | ? | ?
COc1ccc(C(=O)C2CCCN(C(=O)c3noc4c3CCCC4)C2)cc1F (stereo unspecified) | -5% | 3.5µM* | . | 6% | 6% | -9%
COc1cc(-c2nc(S(=O)(=O)c3ccc(C)cc3)c(N3CCOCC3)o2)cc(OC)c1OC | ? | 1.1µM* | -12% | -2% | -28% | -6%
CCCCNC(=O)c1sc(=S)n2c1[nH]c(=O)c1ccccc12 | 16µM* | ? | -21% | ? | 2% | ?
Cc1c(C(=O)NC(=S)Nc2ccc(NC(=O)c3cccs3)cc2)oc2ccccc12 | ? | 1.3µM* | 2.8µM* | 5% | 6% | ?
Cn1cc(-c2nc3cnc(Oc4ccccc4)nc3n(C)c2=O)c2ccccc21 | . | -8% | . | . | . | .
Cc1csc(SCC(=O)Nc2ccc(S(=O)(=O)N3CCCC3)cc2)n1 | 1% | 14µM* | -18% | 0% | -1% | -10%
COC(=O)c1ccc(N2C(=O)CC(N3CCOCC3)C2=O)cc1 (stereo unspecified) | -3% | 28µM* | -7% | -15% | 0% | -5%
CC1CCc2c(sc3nnn(CC(=O)Nc4ccccc4Cl)c(=O)c23)C1 (stereo unspecified) | -6% | . | . | -16% | . | ?
CCC(O)c1nc2ccccc2n1Cc1cccc(Cl)c1 (stereo unspecified) | 6% | . | . | 12% | . | -2%
COc1cccc(NC(=O)c2ccc3c(c2)N(CC(=O)N2CCCCC2)C(=O)C(C)(C)O3)c1 | -1% | -4% | -6% | -1% | -1% | -4%
Cc1ccc(C)c(C(C)NC(=O)CC#N)c1 (stereo unspecified) | -1% | -5% | . | 0% | 22% | 4%
O=C(CCc1ccccc1)n1nc(-c2ccco2)nc1SCc1ccccc1 | ? | 5% | 8.9µM* | 11% | 7% | -15%
CC(C)NC(=O)N(Cc1ccccc1)Cc1cccs1 | -1% | 0% | . | -6% | 3% | -1%
COc1ccccc1NC(=O)C1=C(C)Nc2nnnn2C1c1ccccn1 (stereo unspecified) | -10% | 13µM* | -3% | 3% | 3% | -4%
Nc1nn(-c2ccccc2)c(N)c1N=Nc1cccc(F)c1 | 10µM* | . | . | 3% | -14% | -21%
Cc1ccc(OCCOc2cccc3ccc(C)nc23)c([N+](=O)[O-])c1 | -14% | 14µM* | . | -7% | 1% | -11%
Cc1ccc(C(=O)NN2C(=O)C3C(C2=O)C2C=CC3C23CC3)cc1 (stereo unspecified) | -4% | -8% | . | 0% | 8% | -8%
O=C(CN1C(=O)C(=O)c2ccccc21)NC1CCCCC1 | -5% | 0.89µM* | -6% | -7% | 3% | -5%
CN1CCN(C(=O)c2nc3ccc(Cl)cc3[nH]2)CC1 | -7% | -2% | -17% | 0% | -9% | -13%
COc1cccc(-c2ccc3c(N)c(C(=O)Nc4cc(F)ccc4F)sc3n2)c1 | ? | . | . | 12% | . | ?
Cc1ccc2c3c(cccc13)-c1ccccc1C2=O | ? | -6% | -6% | -2% | ? | -27%
O=c1c2c(nc3c(-c4ccc(Cl)cc4)c[nH]n13)CCCC2 | ? | 2% | ? | 3% | -9% | -23%
Cc1cccc(NC(=O)Cn2c(O)c(N=NC(N)=S)c3ccccc32)c1 | ? | . | . | -6% | -2% | ?
SMILES | Tau ThT inhib | ALDH1A1 block | HPGD block | Tau fibril FP | KDM4E inh | Tau fluor counter
CSC1=C(C#N)C2(CCCC2)C(C#N)=C(N)N1 | -9% | ? | -5% | -1% | -6% | -16%
CC(C)c1ccc2occ(CC(=O)Nc3cccc(C(F)(F)F)c3)c2c1 | -4% | . | . | 18µM* | . | ?
CCOc1ccc2nc(NC(=O)CN3CCOCC3)sc2c1 | -1% | 13% | . | 7% | 6% | 6%
COc1ccccc1NC(=O)c1cc2cc(Br)ccc2cc1O | . | . | . | -6% | ? | 6.3µM*[quencher]
CCOC(=O)c1c(C)[nH]c(C(=O)CN2CC(C)OC(C)C2)c1C (stereo unspecified) | -12% | 7.9µM* | -4% | -2% | 1% | -8%
CC(=O)OC[C@@H]1O[C@@H](O/N=C2/C[C@@H](O)[C@@H](O)[C@@H]3[C@H]4C(=O)N(c5ccc(F)cc5F)C(=O)[C@@H]4CC[C@H]23)[C@H](OC(C)=O)[C@H](OC(C)=O)[C@@H]1OC(C)=O | -5%[11.5 µM] | 1%[13.5 µM] | . | -10%[11.6 µM] | . | -13%[11.6 µM]
C=CCn1c(=O)/c(=C2/SC(C)=C(C)N2CC)s/c1=C1/C(=O)N(CC)C(=S)N1c1ccccc1 | ? | -5% | -7% | 9% | 9% | -24%
O=C1S/C(=C\C=C\c2ccco2)C(=O)N1c1ccccc1 | 14µM* | 20µM* | -9% | ? | ? | ?
C=CCn1c(SCC(=O)NCc2ccco2)nnc1-c1ccc2ccccc2n1 | ? | ? | 16µM* | -7% | -29% | -2%
O=C(O)c1cc(O)c2c(c1)[C@H]([C@H]1c3cc(C(=O)O)cc(O)c3C(=O)c3c(O[C@@H]4OC(CO)C(O)C(O)C4O)cccc31)c1cccc(O[C@@H]3OC(CO)C(O)C(O)C3O)c1C2=O (stereo partly specified) | 22µM* | -10% | 7.9µM* | ? | 11µM* | ?
Cn1sc(NC(=O)c2ccc(Cl)cc2)nc1=O | 15% | 22µM* | ? | 1% | 3% | 2%
Cc1nn(-c2ccccc2)c2sc(C(=O)N3CCCCC3)cc12 | -5% | 1.8µM* | 4µM* | -1% | -6% | -7%
CC=CC1=C(C(=O)O)N2C(=O)[C@H](NC(=O)[C@H](N)c3ccc(O)cc3)[C@@H]2SC1 | 22µM* | ? | -20% | ? | . | -23%
O=S(=O)(NC(=S)NC1CCCCC1)c1ccc(Cl)cc1 | -15% | 25µM* | . | -7% | -8% | -12%
CCNC(=O)c1cc2c(=O)n3cccc(C)c3nc2n(CCc2ccccc2)c1=N | 8% | ? | ? | 11% | ? | 3%
O=C(CN1CCN(Cc2ccccc2)CC1)NCCNc1ccc([N+](=O)[O-])cn1 | -7% | 9.5µM* | . | 5% | 12% | -2%
Cc1cc(N2CCCCC2)nc(SCc2ccc(C#N)cc2)n1 | -2% | 1.3µM* | -20% | 1% | -2% | -4%
O=C(CSc1nc2cc(Cl)ccc2s1)c1ccco1 | ? | ? | 22µM* | -14% | -1% | -20%
CCOc1ccc2nc3sc(C(=O)N4CCN(C)CC4)c(N)c3cc2c1 | 13µM* | -11% | 14µM* | 9% | -26% | ?
C=C1CC[C@H](O)C/C1=C/C=C1\CCC[C@]2(C)C([C@H](C)CCCC(C)(C)O)CC[C@@H]12 (stereo partly specified) | ? | 5% | . | -3% | . | -12%

High-throughput results as filed in PubChem BioAssay.
